Out of some 5,500 compounds screened, about 2,000 (36%) were called active. Roughly 18% stayed inconclusive and do not appear here. Some of the results follow. Values without a mark were called inactive. Cut-off read from the data, not from the text of the source: active = normalized growth mostly below about 0.91 (no sharp cut-off); inconclusive = no clear call, values can overlap the other calls; inactive = mostly above about 0.92.
Assay: chemical genetic growth profiling, strain panel (AID 1159580);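 note: tested at 20 µM; growth read once vehicle control cultures reached saturation at 30 °C; 1 = growth at the plate median or of vehicle wells; lower values mean less growth of the strain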
Settings: growth OD

CCCCOc1ccc(OCCCN2CCOCC2)cc1
normalized growth (S. cerevisiae deletion strains, locus YJR075W, strain HOC1, active compounds read low): 0.806 (active)
normalized growth (S. cerevisiae deletion strains, locus YKL009W, strain mrt4, active compounds read low): 1
normalized growth (S. cerevisiae deletion strains, locus YKL068W, active compounds read low): 0.998
normalized growth (S. cerevisiae deletion strains, locus YKL085W, strain MDH1 (second series), active compounds read low): 0.997
normalized growth (S. cerevisiae deletion strains, locus YKL085W, strain MDH1, active compounds read low): 0.997
normalized growth (S. cerevisiae deletion strains, locus YKL160W, strain elf1, active compounds read low): 0.914
normalized growth (S. cerevisiae deletion strains, locus YKL190W, strain CNB1, active compounds read low): 0.871 (active)
normalized growth (S. cerevisiae deletion strains, locus YKR001C, strain vps1, active compounds read low): 0.572 (active)
normalized growth (S. cerevisiae deletion strains, locus YKR026C, strain gcn3, active compounds read low): 0.985
normalized growth (S. cerevisiae deletion strains, locus YKR091W, strain srl3, active compounds read low): 0.992
normalized growth (S. cerevisiae deletion strains, locus YLL001W, strain dnm1, active compounds read low): 0.944
normalized growth (S. cerevisiae deletion strains, locus YLL026W, active compounds read low): 0.98
normalized growth (S. cerevisiae deletion strains, locus YLL041C, strain sdh2, active compounds read low): 0.958
normalized growth (S. cerevisiae deletion strains, locus YLR027C, strain aat2, active compounds read low): 0.977
normalized growth (S. cerevisiae deletion strains, locus YLR039C, strain RIC1, active compounds read low): 1.22
normalized growth (S. cerevisiae deletion strains, locus YLR058C, strain SHM2, active compounds read low): 0.908
normalized growth (S. cerevisiae deletion strains, locus YLR102C, strain apc9, active compounds read low): 0.989
normalized growth (S. cerevisiae deletion strains, locus YLR113W, strain HOG1, active compounds read low): 1.03
normalized growth (S. cerevisiae deletion strains, locus YLR221C, strain rsa3, active compounds read low): 0.919
normalized growth (S. cerevisiae deletion strains, locus YLR258W, strain gsy2, active compounds read low): 0.946
normalized growth (S. cerevisiae deletion strains, locus YLR262C, strain YPT6 (second series), active compounds read low): 0.771 (active)
normalized growth (S. cerevisiae deletion strains, locus YLR262C, strain YPT6, active compounds read low): 1.16
normalized growth (S. cerevisiae deletion strains, locus YLR268W, strain sec22, active compounds read low): 0.873 (active)
normalized growth (S. cerevisiae deletion strains, locus YLR320W, strain mms22, active compounds read low): 0.609 (active)
normalized growth (S. cerevisiae deletion strains, locus YLR330W, strain CHS5, active compounds read low): 0.969
normalized growth (S. cerevisiae deletion strains, locus YLR342W, strain FKS1 (second series), active compounds read low): 0.87
normalized growth (S. cerevisiae deletion strains, locus YLR342W, strain FKS1, active compounds read low): 0.985
normalized growth (S. cerevisiae deletion strains, locus YLR357W, strain rsc2, active compounds read low): 1.08
normalized growth (S. cerevisiae deletion strains, locus YLR370C, strain arc18, active compounds read low): 0.986
normalized growth (S. cerevisiae deletion strains, locus YLR371W, strain rom2, active compounds read low): 0.965
normalized growth (S. cerevisiae deletion strains, locus YLR384C, strain iki3, active compounds read low): 0.934
normalized growth (S. cerevisiae deletion strains, locus YLR418C, strain cdc73, active compounds read low): 0.736 (active)
normalized growth (S. cerevisiae deletion strains, locus YML016C, strain PPZ1, active compounds read low): 0.985
normalized growth (S. cerevisiae deletion strains, locus YML032C, strain rad52, active compounds read low): 0.848 (active)
normalized growth (S. cerevisiae deletion strains, locus YML120C, strain ndi1, active compounds read low): 1.01
normalized growth (S. cerevisiae deletion strains, locus YML124C, strain tub3, active compounds read low): 0.997
normalized growth (S. cerevisiae deletion strains, locus YMR058W, strain fet3, active compounds read low): 0.927
normalized growth (S. cerevisiae deletion strains, locus YMR078C, strain ctf18, active compounds read low): 0.975
normalized growth (S. cerevisiae deletion strains, locus YMR125W, strain sto1, active compounds read low): 0.973
normalized growth (S. cerevisiae deletion strains, locus YMR129W, active compounds read low): 1
normalized growth (S. cerevisiae deletion strains, locus YMR205C, strain PFK2, active compounds read low): 0.897
normalized growth (S. cerevisiae deletion strains, locus YMR223W, strain ubp8, active compounds read low): 0.88 (active)
normalized growth (S. cerevisiae deletion strains, locus YMR231W, strain pep5, active compounds read low): 0.967
normalized growth (S. cerevisiae deletion strains, locus YMR263W, strain SAP30, active compounds read low): 0.946
normalized growth (S. cerevisiae deletion strains, locus YMR307W, strain GAS1, active compounds read low): 1
normalized growth (S. cerevisiae deletion strains, locus YNL067W, strain RPL9B, active compounds read low): 0.829 (active)
normalized growth (S. cerevisiae deletion strains, locus YNL071W, strain lat1, active compounds read low): 0.663 (active)
normalized growth (S. cerevisiae deletion strains, locus YNL128W, strain TEP1, active compounds read low): 0.986
normalized growth (S. cerevisiae deletion strains, locus YNL153C, strain GIM3, active compounds read low): 0.903
normalized growth (S. cerevisiae deletion strains, locus YNL183C, strain NPR1, active compounds read low): 0.917
normalized growth (S. cerevisiae deletion strains, locus YNL209W, strain ssb2, active compounds read low): 0.965
normalized growth (S. cerevisiae deletion strains, locus YNL233W, strain BNI4, active compounds read low): 0.767 (active)
normalized growth (S. cerevisiae deletion strains, locus YNL248C, strain rpa49, active compounds read low): 0.769 (active)
normalized growth (S. cerevisiae deletion strains, locus YNL250W, strain rad50, active compounds read low): 0.963
normalized growth (S. cerevisiae deletion strains, locus YNL271C, strain bni1, active compounds read low): 0.966
normalized growth (S. cerevisiae deletion strains, locus YNL298W, strain CLA4, active compounds read low): 0.975
normalized growth (S. cerevisiae deletion strains, locus YNL307C, strain MCK1, active compounds read low): 0.649 (active)
normalized growth (S. cerevisiae deletion strains, locus YNL322C, strain KRE1 (second series), active compounds read low): 1.02
normalized growth (S. cerevisiae deletion strains, locus YNL322C, strain KRE1, active compounds read low): 0.977
normalized growth (S. cerevisiae deletion strains, locus YNR049C, strain mso1, active compounds read low): 0.978
normalized growth (S. cerevisiae deletion strains, locus YNR052C, strain pop2, active compounds read low): 0.83 (active)
normalized growth (S. cerevisiae deletion strains, locus YOL006C, strain TOP1, active compounds read low): 0.239 (active)
normalized growth (S. cerevisiae deletion strains, locus YOL012C, strain htz1): 1.06
normalized growth (S. cerevisiae deletion strains, locus YOL147C, strain pex11, active compounds read low): 0.962
normalized growth (S. cerevisiae deletion strains, locus YOR001W, strain rrp6, active compounds read low): 0.8 (active)
normalized growth (S. cerevisiae deletion strains, locus YOR061W, strain CKA2, active compounds read low): 0.987
normalized growth (S. cerevisiae deletion strains, locus YOR069W, strain VPS5, active compounds read low): 0.995
normalized growth (S. cerevisiae deletion strains, locus YOR070C, strain gyp1, active compounds read low): 0.632 (active)
normalized growth (S. cerevisiae deletion strains, locus YOR080W, strain dia2, active compounds read low): 0.985
normalized growth (S. cerevisiae deletion strains, locus YOR083W, strain WHI5, active compounds read low): 0.931
normalized growth (S. cerevisiae deletion strains, locus YOR106W, strain vam3, active compounds read low): 0.875
normalized growth (S. cerevisiae deletion strains, locus YOR136W, strain idh2, active compounds read low): 0.962
normalized growth (S. cerevisiae deletion strains, locus YOR144C, strain elg1, active compounds read low): 0.994
normalized growth (S. cerevisiae deletion strains, locus YOR184W, strain ser1, active compounds read low): 0.742 (active)
normalized growth (S. cerevisiae deletion strains, locus YOR231W, strain MKK1, active compounds read low): 0.984
normalized growth (S. cerevisiae deletion strains, locus YOR265W, strain rbl2, active compounds read low): 0.967
normalized growth (S. cerevisiae deletion strains, locus YOR270C, strain vph1, active compounds read low): 0.41 (active)
normalized growth (S. cerevisiae deletion strains, locus YOR290C, strain snf2, active compounds read low): 0.917
normalized growth (S. cerevisiae deletion strains, locus YOR316C, strain cot1, active compounds read low): 0.99
normalized growth (S. cerevisiae deletion strains, locus YPL051W, strain arl3, active compounds read low): 0.873 (active)
normalized growth (S. cerevisiae deletion strains, locus YPL055C, strain LGE1, active compounds read low): 0.857
normalized growth (S. cerevisiae deletion strains, locus YPL078C, strain atp4, active compounds read low): 0.941
normalized growth (S. cerevisiae deletion strains, locus YPL106C, strain sse1, active compounds read low): 1.09
normalized growth (S. cerevisiae deletion strains, locus YPL240C, strain hsp82, active compounds read low): 0.982
normalized growth (S. cerevisiae deletion strains, locus YPL241C, strain CIN2, active compounds read low): 0.992
normalized growth (S. cerevisiae deletion strains, locus YPL256C, strain CLN2, active compounds read low): 1.02
normalized growth (S. cerevisiae deletion strains, locus YPR119W, strain clb2, active compounds read low): 1.01
normalized growth (S. cerevisiae deletion strains, locus YPR141C, strain kar3, active compounds read low): 0.984
normalized growth (S. cerevisiae deletion strains, locus YPR163C, strain tif3, active compounds read low): 0.765 (active)
normalized growth (S. cerevisiae deletion strains, locus YPR167C, strain met16, active compounds read low): 0.977
normalized growth (S. cerevisiae deletion strains, strain wtn01, active compounds read low): 0.856 (active)
normalized growth (S. cerevisiae strains, strain wild type, active compounds read low): 0.895 (active)
